Source: PubChem (The Scripps Research Institute Molecular Screening Center)
sPLA2-III inh – Blocks human group III sPLA2 activity; Q9NZ20; inhibition, % at 12.2 µM; QFRET BODIPY PC-A2 liposome hydrolysis, fluorescence; 0.56% of 370,000 active; AID 743126;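 active = inhibition above mean plus 3 SD of compounds lying within the high and low control bounds, cut at about 19% in these data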
Target sequence (Q9NZ20 whole entry, looked up): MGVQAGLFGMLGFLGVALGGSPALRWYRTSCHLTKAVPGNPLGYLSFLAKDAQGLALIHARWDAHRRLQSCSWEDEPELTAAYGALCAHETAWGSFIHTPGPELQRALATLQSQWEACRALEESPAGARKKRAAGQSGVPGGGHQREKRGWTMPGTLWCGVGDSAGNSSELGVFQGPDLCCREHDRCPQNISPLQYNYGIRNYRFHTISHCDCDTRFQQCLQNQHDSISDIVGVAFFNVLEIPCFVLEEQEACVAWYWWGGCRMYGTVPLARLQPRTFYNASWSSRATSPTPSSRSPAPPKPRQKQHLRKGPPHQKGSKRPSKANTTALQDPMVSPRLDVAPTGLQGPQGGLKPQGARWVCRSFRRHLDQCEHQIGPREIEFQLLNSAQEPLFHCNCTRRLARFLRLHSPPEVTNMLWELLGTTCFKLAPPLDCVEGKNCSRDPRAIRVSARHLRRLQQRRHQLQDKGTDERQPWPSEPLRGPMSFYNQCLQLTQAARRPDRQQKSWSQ
PLC-beta3 inh – blocks human PLC-beta3 enzyme activity. Q01970. inhibition, % at 12.2 µM. 0.18% of 370,000 active. AID 720704. Purified PLC-beta3, fluorogenic substrate, fluorescence; in the data active = inhibition above about 11%
ADAM10 inh – inhibitors of human ADAM10; recombinant ADAM10, EDANS/DABCYL FRET peptide cleavage, 3 h; inhibition, % at 7 µM; 0.62% of 370,000 active; AID 720582;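 active = inhibition above a per-campaign cutoff equal to the mean of compounds falling between control-based bounds plus 3 SD, cut at about 20% in these data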
ADAM17 inh – inhibits human ADAM17. recombinant ADAM17, EDANS/DABCYL FRET peptide cleavage. P78536. 0.83% of 370,000 active. inhibition, % at 6.95 µM;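 active = inhibition above the mean of compounds lying between control limits plus 3 SD, set per campaign, cut at about 8.5% in these data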
KLK7 zymogen act – activates the human kallikrein-7 zymogen; P49862; purified proKLK7, EDANS-DABCYL substrate fluorescence; 100% is mature enzyme control, 0% vehicle; 0.9% of 370,000 active; activation, % at 7 µM;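 active = activation above the mean of all tested compounds plus 3 SD, computed per campaign excluding outliers beyond control limits, cut at about 13% in these data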
PLC-gamma1 inh – inhibitors of human phospholipase C gamma1. P19174. purified PLC-gamma1, fluorogenic substrate, fluorescence. inhibition, % at 12.2 µM. 0.84% of 370,000 active; in the data active = inhibition above about 9.5%
ADAM10 confirm – human ADAM10 inhibition, confirmation. shares compounds with ADAM10 inh. ADAM10 QFRET peptide cleavage, EDANS fluorescence. inhibition, % at 6.95 µM. 1% of 2,100 active. AID 743208;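 active = inhibition above about 20% chosen separately for each screening run, limit read from the data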
ADAM17 ctr – counter-screen for ADAM10 exosite inhibitors: inhibitors of human ADAM17; shares compounds with ADAM10 inh; ADAM17 QFRET peptide cleavage, EDANS fluorescence; inhibition, % at 6.95 µM; 0.5% of 2,100 active; AID 743214;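 active = mean triplicate inhibition above the solvent-only control wells' mean plus 3 SD, cut at about 12% in these data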
ADAM10 ctr – inhibits human ADAM10 in ADAM17 exosite counter-screen; inhibition, % at 6.95 µM; 47% of 2,900 active; recombinant ADAM10, EDANS/DABCYL FRET peptide cleavage, 3 h; AID 743256; shares compounds with ADAM17 inh;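 active = mean inhibition over the triplicate runs exceeds the activity threshold set in the earlier primary screen, cut at about 20% in these data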
ADAM17 confirm – confirmation of inhibitors of human ADAM17. shares compounds with ADAM17 inh. recombinant ADAM17, EDANS/DABCYL QFRET peptide cleavage. inhibition, % at 6.95 µM. 65% of 2,900 active. AID 743257;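 active = mean inhibition across replicates above the hit cutoff set in the primary screen, cut at about 8.5% in these data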
Numbers stand for hits; – = inactive; · = not tested or not shown. An excerpt weighted towards active compounds, which were near 3.4% of everything screened.

SMILES	sPLA2-III inh	PLC-beta3 inh	ADAM10 inh	ADAM17 inh	KLK7 zymogen act	PLC-gamma1 inh	ADAM10 confirm	ADAM17 ctr	ADAM10 ctr	ADAM17 confirm
CCOc1ccccc1NC1=CC(=O)CC(c2ccccc2)C1 (stereo unspecified)	–	–	22	10	–	–	–	–	–	–
CSc1ccc(CCNC(=O)c2cc(C)nn2-c2ccccc2)cc1	–	–	–	–	–	–	·	·	·	·
COC(=O)Nc1ccc(S(=O)(=O)N2CCC(Cc3ccccc3)CC2)cc1	–	–	20	11	–	–	–	–	35	14
COc1ccccc1N(C(=O)c1ccco1)C(C(=O)NC1CCCC1)c1ccncc1 (stereo unspecified)	–	–	–	–	–	–	·	·	·	·
C[C@@H]1CN([C@H](C)CO)C(=O)c2cc(NC(=O)Nc3ccc(F)cc3)ccc2O[C@@H](C)CCCCO[C@H]1CN(C)S(=O)(=O)c1ccc(Cl)cc1	–	–	32.2	13.2	–	–	–	–	34.1	16.7
COc1cc(C(=O)Nc2cccc3cccnc23)cc(OC)c1OC	–	–	–	–	–	–	·	·	·	·
O=S(=O)(c1cccc2ccccc12)N1CCCCC1	–	–	–	–	–	–	·	·	·	·
CC(=O)c1cccc(OCC(=O)NC2CCCCCC2)c1	–	–	–	–	–	–	·	·	·	·
COc1ccccc1N=C1SC(C(=O)Nc2cccc(Cl)c2Cl)C(N)=C1C(N)=O (stereo unspecified)	–	–	–	–	–	–	·	·	·	·
COC(=O)CCC(=O)NC(=S)Nc1cc(Cl)ccc1Cl	–	–	–	–	–	–	·	·	·	·
CN(C)c1c(F)cc(C(=O)NCc2ccccc2)cc1F	–	–	–	–	–	–	·	·	·	·
COc1ccc(S(=O)(=O)Nc2cc3c4c(oc3c3ccccc23)CC(C)(C)CC4=O)cc1	–	–	26.3	9.1	–	–	–	–	21.1	11.5
O=C(CSc1nnc(-c2cccs2)n1Cc1ccco1)Nc1ccc(Oc2ccccc2)cc1	–	–	21.2	8.7	–	–	–	–	27.7	13.5
CC(C)Nc1nc(NC(C)C)nc(N(C#N)CCOc2ccc(Cl)cc2Cl)n1	–	–	–	9.3	–	–	·	·	–	13
CCOC(=O)[C@]12CCCC=C1N(Cc1cccc3ccccc13)C(=O)[C@H](CC(=O)NCc1cccs1)C2	–	–	27.0	10.3	–	–	–	–	25.7	16.3
COc1ccccc1NC(=O)Nc1nc(CC(=O)N2CCN(c3ccccc3OC)CC2)cs1	–	–	–	–	–	–	·	·	·	·
CCN1C(=O)[C@H]2[C@H]3CN=C(SCC4CC4)N3[C@@](CC)(C(=O)OC)[C@H]2C1=O	–	–	–	–	–	–	·	·	·	·
COc1cc(F)c(S(=O)(=O)N2CCCN(S(=O)(=O)c3cccc(N)c3)CC2)c(F)c1	–	–	–	–	·	–	·	·	·	·
CCN1C(=O)c2cccc3c(NC(=O)c4ccccc4)ccc1c23	–	–	–	–	–	–	·	·	·	·
CCCCC[C@@H](C)N1C[C@H](COCc2ccccc2)Oc2cc(N3CCC[C@@H]3CO)ccc2S1(=O)=O	–	–	21	8.7	–	–	–	–	–	10
CCc1nnc(NC(=O)C2(C)COC(c3ccc(OC)cc3)OC2)s1 (stereo unspecified)	–	–	–	–	–	–	·	·	·	·
COCCn1c(N)c(Sc2ccc(Cl)cc2)c(=O)[nH]c1=O	–	–	–	–	–	–	·	·	·	·
CCOc1cc(-c2nc(-c3ccccc3)c(-c3cc([N+](=O)[O-])ccc3C)[nH]2)ccc1O	–	–	30.9	11.5	–	–	–	–	21.1	11.9
Cc1ccc(C(=O)Oc2cccc(NC(=O)c3ccccc3)c2)cc1C	–	–	24.8	13.0	–	–	–	–	23.8	14.0
Clc1cccc(NCc2nnc(SCc3ccc(Cl)cc3Cl)o2)c1	–	–	30.8	9.3	–	–	–	–	–	14.3
SMILES	sPLA2-III inh	PLC-beta3 inh	ADAM10 inh	ADAM17 inh	KLK7 zymogen act	PLC-gamma1 inh	ADAM10 confirm	ADAM17 ctr	ADAM10 ctr	ADAM17 confirm
COc1ccc(NC(=O)CN2C(=O)C(c3ccccc3)=NC23CCCCCC3)cc1	–	–	27	–	–	–	–	–	·	·
COc1ccc(Nc2nc(N)c([N+](=O)[O-])c(NCCO)n2)cc1	–	–	–	–	–	–	·	·	·	·
Cc1cc(F)ccc1C(O)c1ncc(-c2cccc(OCc3ccccc3)c2)[nH]1 (stereo unspecified)	–	–	29	9.7	–	–	–	–	39	20
CC(CCc1ccc(O)cc1)NC(c1ccccc1)c1ccc(Cl)cc1 (stereo unspecified)	–	–	28	12	–	–	–	–	29	24
O=C(Nc1ccccc1)OCc1cc(-c2ccccc2Cl)on1	–	–	26.9	9.0	–	–	–	–	35.8	17.5
COC(=O)[C@H](CC(C)C)N(CCc1cn(Cc2ccc(C)cc2)nn1)S(=O)(=O)c1ccccc1Br	–	–	–	–	–	–	·	·	·	·
COc1ccccc1OCC(=O)NCCc1nc2ccccc2[nH]1	–	–	–	–	–	–	·	·	·	·
COc1ccc(C(C(=O)NC2CCCC2)n2c(C3CCN(C(C)=O)CC3)nc3ccccc32)cc1 (stereo unspecified)	–	–	–	–	–	–	·	·	·	·
Cc1cc(C)cc(-n2c(SC(C)C(=O)NCc3ccc4c(c3)OCO4)nc3ccccc3c2=O)c1 (stereo unspecified)	–	–	22.7	10.6	–	–	–	–	–	11.3
CC(C)(C)OC(=O)NCCCCCNC(=O)c1[nH]cnc1C(=O)N[C@@H](Cc1ccccc1)C(=O)OCc1ccccc1	–	–	23	11	–	–	–	–	41	21
COC(=O)Cc1ccc(NC(=S)NNC(=O)c2ccccc2Br)cc1	–	–	–	–	–	–	·	·	·	·
